Measurements as given in PubChem BioAssay (NCATS).
Results filed as inconclusive are left out. For some assays here: Entries with a potency or affinity are not part of this list. Activity calls are given as the source filed them. Unless noted, the rule behind the calls is not given here.

Assays:
[1] = Ebola virus entry assay, green fluorescence channel
[2] = Ebola virus entry assay, blue channel fluorescence
[3] = Ebola virus entry assay, ratio channel
[4] = Ebola virus entry assay, green channel fluorescence
[5] = Ebola virus entry assay, reporter ratio channel; Channel type: primary
[6] = qHTS assay for measurement of the activity of small molecule inhibitors on Zika virus induced Caspase-3 activity in human iPSC derived neural progenitor cells (hNPCs) (AID 1224857; active = well fitted inhibition curve with a large enough effect; note: % of control where 0% means no effect; nearly all actives have a fitted effect of over 65% in size); details: hNPCs ZIKV-induced caspase-3/7, Caspase-Glo luminescence, 6 h; series mostly up to 45.7 µM
Outline: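 Pretreat hNPCs with compound 1 h; infect ZIKV 2 FFU/cell; 6 h 37 C, 5% CO2; Caspase-Glo 3/7, 30 min RT; luminescence; normalize to no-virus and virus-only wells.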

[7] = qHTS assay for measurement of the activity of small molecule inhibitors on Zika virus induced Caspase-3 activity in human astrocytoma cells (AID 1224859; active = well fitted inhibition curve with a large enough effect;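 note: plate controls were ZIKV-infected untreated cells for no effect and uninfected cells for full effect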); details: SNB-19 ZIKV-induced caspase-3/7, luminescence, 6 h; series mostly up to 45.7 µM
Outline: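 Human SNB-19 astrocytoma cells in RPMI 1640 with 10% FBS receive compound one hour ahead of Zika virus at 2 FFU/cell. After 6 h infection, caspase-3/7 activity is detected by Caspase-Glo luminescence.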

[8] = qHTS profiling of the MIPE4 collection as inhibitors of Plasmodium falciparum (3D7) proliferation (AID 743344);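 note: scaled between DMSO vehicle wells and 0.29 µM artemisinin as full inhibition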; details: P. falciparum 3D7 in erythrocytes, SYBR Green DNA fluorescence, 72 h; at 28.5 µM (top of the series)
Outline: (§1)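 Parasite DNA was quantified by SYBR Green I fluorescence (ex 485, em 535 nm) after overnight lysis in saponin/Triton buffer at room temperature. Cultures at 0.3% parasitemia and 2.5% hematocrit were first exposed to compound for 72 h at 37 C; signals were normalised to artemisinin (0.29 uM) and vehicle wells.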

[9] = qHTS profiling of the MIPE4 collection as inhibitors of Plasmodium falciparum (DD2) proliferation (AID 743345); details: P. falciparum Dd2 in erythrocytes, SYBR Green DNA, 72 h; at 28.5 µM (top of the series)
Outline: as §1

[10] = qHTS profiling of the MIPE4 collection as inhibitors of Plasmodium falciparum (DD2) proliferation (Rep 2) (AID 743346); details: P. falciparum Dd2 in erythrocytes, SYBR Green DNA, 72 h; at 28.5 µM (top of the series)
Outline: as §1

[11] = qHTS profiling of the MIPE4 collection as inhibitors of Plasmodium falciparum (HB3) proliferation (AID 743347);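 note: plate controls were DMSO vehicle wells for no effect and artemisinin wells for full effect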; details: P. falciparum HB3 in erythrocytes, SYBR Green DNA, 72 h; at 28.5 µM (top of the series)
Outline: as §1

[12] = Ebola virus entry assay, blue channel (ratio component)
Throughout, for efficacy: 0% is about no effect.

For `O=C(CBr)Nc1ccc(Cl)cc1C(=O)c1ccccc1F`, the efficacy [1] was 28% (inactive), the AC50 [2] was 17.8 µM (active) and the AC50 [3] was 17.8 µM (active). For the same compound, the outcome [4] was “inactive”, the AC50 [5] was 17.8 µM (active) and the Potency [6] was “inactive”. For the same compound, the outcome [7] was “inactive”.
In the case of `O=C1NCN(c2ccccc2)C12CCN(CCCOc1ccc(F)cc1)CC2`, the efficacy [1] is reported as -43.3% (inactive), the AC50 [2] is reported as 3.16 µM (active) and the AC50 [3] is reported as 3.16 µM (active). The outcome [4] was “inactive”, the AC50 [5] was 3.16 µM (active) and the Potency [6] was “inactive”. For the same compound, the outcome [7] was “inactive”.
For `CN(C)CCCN1c2ccccc2Sc2ccccc21`, the efficacy [1] was 62.9% (inactive), the AC50 [2] was 5.62 µM (active) and the AC50 [3] was 5.01 µM (active). The AC50 [5] was 5.01 µM (active).
In the case of `COc1ccc(OC)c(CC(C)N)c1` (configuration not stated), the efficacy [1] is reported as 40.3% (inactive), the AC50 [2] is reported as 31.6 µM (active) and the outcome [3] is reported as “inactive”. The outcome [4] was “inactive”, the AC50 [5] was 31.6 µM (active) and the Potency [6] was “inactive”. For the same compound, the outcome [7] was “inactive”.
With `C[C@]12CC[C@H]3[C@@H](CCC4=CC(=O)CC[C@@H]43)[C@@H]1CC[C@@H]2O` the efficacy [1] was -8.66% (inactive), the outcome [2] was “inactive” and the outcome [3] was “inactive”. For the same compound, the outcome [4] was “inactive”, the outcome [5] was “inactive” and the Potency [6] was “inactive”. For the same compound, the outcome [7] was “inactive”.
For `CCN1CCCC1CNC(=O)C(O)(c1ccccc1)c1ccccc1` (configuration not stated), the efficacy [1] was 28.7% (inactive), the AC50 [2] was 15.8 µM (active) and the AC50 [3] was 20 µM (active). The outcome [4] was “inactive”, the AC50 [5] was 20 µM (active) and the Potency [6] was “inactive”. For the same compound, the outcome [7] was “inactive”.
In the case of `COc1cc(CC(C)N)cc2c1OCO2` (configuration not stated), the efficacy [1] is reported as 23.1% (inactive), the AC50 [2] is reported as 35.5 µM (active) and the outcome [3] is reported as “inactive”. For the same compound, the outcome [4] was “inactive”, the AC50 [5] was 35.5 µM (active) and the Potency [6] was “inactive”. For the same compound, the outcome [7] was “inactive”.
In the case of `CCS(=O)(=O)C(C)(C)S(=O)(=O)CC`, the efficacy [1] is reported as -10.5% (inactive), the outcome [2] is reported as “inactive” and the outcome [3] is reported as “inactive”. For the same compound, the outcome [4] was “inactive”, the outcome [5] was “inactive” and the Potency [6] was “inactive”. The outcome [7] was “inactive”.
With `CCOC(=O)Nc1ccc(NCc2ccc(F)cc2)nc1N` the parasite growth, % of DMSO control [8] was 40.6%, the parasite growth remaining, % of DMSO control (lower = more inhibition) [9] was 90% and the parasite growth, % of control (lower = inhibition) [10] was 84.5%. The growth, % of control [11] was 82.7%, the efficacy [1] was 25.7% (inactive) and the outcome [2] was “inactive”. The outcome [3] was “inactive”, the outcome [4] was “inactive” and the outcome [5] was “inactive”.
With `CCc1cc(OC)c(C[C@H](C)N)cc1OC` the efficacy [1] was 38.5% (inactive), the AC50 [2] was 22.4 µM (active) and the AC50 [3] was 25.1 µM (active). The outcome [4] was “inactive”, the AC50 [5] was 25.1 µM (active) and the Potency [6] was “inactive”. The outcome [7] was “inactive”.
In the case of `COc1ccc2cc1Oc1ccc(cc1)C[C@H]1c3c(cc4c(c3Oc3cc5c(cc3OC)CCN(C)[C@@H]5C2)OCO4)CCN1C`, the efficacy [1] is reported as 73.2% (inactive), the AC50 [2] is reported as 1.12 µM (active) and the AC50 [3] is reported as 1.12 µM (active). The AC50 [5] was 1.12 µM (active).
In the case of `N#C/C(=C1/SC[C@@H](c2ccc(Cl)cc2Cl)S1)n1ccnc1`, the efficacy [1] is reported as 68.3% (inactive), the AC50 [2] is reported as 39.8 µM (active) and the outcome [3] is reported as “inactive”. The AC50 [5] was 39.8 µM (active).
For `O=c1c(-c2ccccc2)c1-c1ccccc1`, the efficacy [1] was 22% (inactive), the AC50 [2] was 39.8 µM (active) and the AC50 [3] was 39.8 µM (active). For the same compound, the AC50 [5] was 39.8 µM (active).
For `CC[C@]1(O)CC[C@H]2[C@@H]3CCC4=CCCC[C@@H]4[C@H]3CC[C@@]21C`, the efficacy [1] was 22.6% (inactive), the AC50 [2] was 17.8 µM (active) and the AC50 [3] was 15.8 µM (active). The outcome [4] was “inactive”, the AC50 [5] was 15.8 µM (active) and the Potency [6] was “inactive”. For the same compound, the outcome [7] was “inactive”.
With `C[C@H]1CNCCc2ccc(Cl)cc21` the efficacy [1] was 45.2% (inactive), the AC50 [2] was 20 µM (active) and the outcome [3] was “inactive”. For the same compound, the outcome [4] was “inactive”, the AC50 [5] was 39.8 µM (active) and the Potency [6] was “inactive”. The outcome [7] was “inactive”.
In the case of `Nc1ccc(Cl)cc1C(=O)c1ccccc1F`, the efficacy [1] is reported as -39% (inactive), the AC50 [2] is reported as 31.6 µM (active) and the outcome [3] is reported as “inactive”. The outcome [4] was “inactive”, the AC50 [5] was 31.6 µM (active) and the Potency [6] was “inactive”. The outcome [7] was “inactive”.
In the case of `COC(=O)C1=C(C)NC(C)=C(C(=O)OCCCN2CCC(c3ccccc3)(c3ccccc3)CC2)C1c1cccc([N+](=O)[O-])c1` (configuration not stated), the efficacy [1] is reported as -179% (inactive), the AC50 [2] is reported as 2.82 µM (active) and the AC50 [3] is reported as 2.51 µM (active). The AC50 [5] was 2.51 µM (active).
In the case of `NC1(c2ccccc2)CCCCC1`, the efficacy [1] is reported as 44.3% (inactive), the AC50 [2] is reported as 35.5 µM (active) and the AC50 [3] is reported as 31.6 µM (active). For the same compound, the outcome [4] was “inactive”, the AC50 [5] was 31.6 µM (active) and the Potency [6] was “inactive”. For the same compound, the outcome [7] was “inactive”.
In the case of `CNC(=O)NC(O)C(Cl)(Cl)Cl` (configuration not stated), the efficacy [1] is reported as -36.8% (inactive), the outcome [2] is reported as “inactive” and the outcome [3] is reported as “inactive”. For the same compound, the outcome [4] was “inactive”, the outcome [5] was “inactive” and the Potency [6] was “inactive”. For the same compound, the outcome [7] was “inactive”.
With `CC(C)=CCN1CC[C@@]2(C)c3cc(O)ccc3C[C@@H]1[C@@H]2C` the efficacy [1] was 36% (inactive), the AC50 [2] was 31.6 µM (active) and the AC50 [3] was 31.6 µM (active). For the same compound, the outcome [4] was “inactive”, the AC50 [5] was 31.6 µM (active) and the Potency [6] was “inactive”. For the same compound, the outcome [7] was “inactive”.
With `CN1CCc2cc(Cl)c(O)cc2[C@H]2c3ccccc3CC[C@@H]21` the efficacy [1] was 24% (inactive), the AC50 [2] was 25.1 µM (active) and the AC50 [3] was 17.8 µM (active). The outcome [4] was “inactive”, the AC50 [5] was 17.8 µM (active) and the Potency [6] was “inactive”. The outcome [7] was “inactive”.
For `O=C(c1cc(O)c(O)c(O)c1)c1ccc(O)c(O)c1O`, the efficacy [1] was 38.9% (inactive), the AC50 [2] was 1.78 µM (active) and the AC50 [3] was 1.78 µM (active). The AC50 [5] was 1.78 µM (active).
With `NC(=O)Cc1cccc(C(=O)c2ccccc2)c1N` the parasite growth, % of DMSO control [8] was 102%, the parasite growth, % of control (lower = inhibition) [10] was 114% and the efficacy [1] was 18% (inactive). The outcome [2] was “inactive”, the outcome [3] was “inactive” and the outcome [4] was “inactive”. The outcome [5] was “inactive” and the outcome [12] was “inactive”.
With `CCCN(CCC)CCc1c[nH]c2ccccc12` the efficacy [1] was 39.8% (inactive), the AC50 [2] was 35.5 µM (active) and the AC50 [3] was 31.6 µM (active). The outcome [4] was “inactive”, the AC50 [5] was 31.6 µM (active) and the Potency [6] was “inactive”. For the same compound, the outcome [7] was “inactive”.
With `CN(C)CCc1c[nH]c2cccc(O)c12` the efficacy [1] was -23.9% (inactive), the AC50 [2] was 35.5 µM (active) and the outcome [3] was “inactive”. The outcome [4] was “inactive”, the AC50 [5] was 39.8 µM (active) and the Potency [6] was “inactive”. The outcome [7] was “inactive”.
In the case of `COc1ccc2c3c1O[C@H]1[C@@H](O)C=C[C@H]4[C@@H](C2)N(C)CC[C@@]341`, the efficacy [1] is reported as 44% (inactive), the AC50 [2] is reported as 28.2 µM (active) and the outcome [3] is reported as “inactive”. For the same compound, the outcome [4] was “inactive”, the AC50 [5] was 31.6 µM (active) and the Potency [6] was “inactive”. The outcome [7] was “inactive”.
With `CCC1(CC)C(=O)NC(=O)NC1=O` the efficacy [1] was -16.1% (inactive), the outcome [2] was “inactive” and the outcome [3] was “inactive”. For the same compound, the outcome [4] was “inactive”, the outcome [5] was “inactive” and the Potency [6] was “inactive”. For the same compound, the outcome [7] was “inactive”.
With `CN(C)c1ccc(C(=C2C=CC(=[N+](C)C)C=C2)c2ccc(N(C)C)cc2)cc1` the efficacy [1] was -158% (inactive), the AC50 [2] was 5.01 µM (active) and the AC50 [3] was 3.55 µM (active). For the same compound, the AC50 [5] was 3.55 µM (active).
With `CCCCCCCCNC(C)C(O)c1ccc(SC(C)C)cc1` (configuration not stated) the efficacy [1] was 48.4% (inactive), the AC50 [2] was 14.1 µM (active) and the AC50 [3] was 11.2 µM (active). The AC50 [5] was 11.2 µM (active).
